According to PubChem BioAssay AID1159580 (chemical genetic matrix, 2015):
“And” between values parts separate entries of the source, which are not always exact repeats. Identical values can stand only once. Screen size: about 5,500 compounds; about 2,000 (36%) were called active. Not shown: some 18% with an inconclusive outcome. Rule as the data show it: active = normalized growth mostly below about 0.91 (no sharp cut-off); inconclusive = no clear call, values can overlap the other calls; inactive = mostly above about 0.92. The list shows a part of the results.

Assay: chemical genetic growth profiling, strain panel (AID 1159580);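 also: tested at 20 µM; growth read once vehicle control cultures reached saturation at 30 °C; 1 = growth at the plate median or of vehicle wells; lower values mean less growth of the strain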
Details: S. cerevisiae deletion strains, growth OD

Measured: normalized growth

NCCCCC(=O)O
inactive: locus YAL013W, strain DEP1, stronger effect = lower value 1.03 | locus YAL021C, strain ccr4, stronger effect = lower value 1.01 | locus YAL026C, strain drs2, stronger effect = lower value 1.02 | locus YAL030W, strain snc1, stronger effect = lower value 1.01 | locus YAL040C, strain CLN3, stronger effect = lower value 1.01 | locus YBL061C, strain skt5, stronger effect = lower value 1.02 | locus YBR009C, strain hhf1, stronger effect = lower value 1.02 | locus YBR021W, strain FUR4, stronger effect = lower value 0.976 | locus YBR023C, strain chs3, stronger effect = lower value 1.02 | locus YBR171W, strain sec66, stronger effect = lower value 1.02 | locus YBR229C, strain ROT2, stronger effect = lower value 1.02 | locus YBR231C, strain swc5, stronger effect = lower value 1.02 | locus YBR279W, strain paf1, stronger effect = lower value 1.01 | locus YCL011C, strain gbp2, stronger effect = lower value 1.02 | locus YCL016C, strain dcc1, stronger effect = lower value 1.01 | locus YCL029C, strain bik1, stronger effect = lower value 0.998 | locus YCL061C, strain MRC1 (second series), stronger effect = lower value 1 | locus YCL069W, strain vba3, stronger effect = lower value 1.01 | locus YCR088W, strain abp1, stronger effect = lower value 1.02 | locus YDL005C, strain med2, stronger effect = lower value 1.02 | locus YDL035C, strain GPR1, stronger effect = lower value 1.02 | locus YDL040C, strain nat1, stronger effect = lower value 1.02 | locus YDL074C, strain BRE1, stronger effect = lower value 1.04 | locus YDL101C, strain DUN1, stronger effect = lower value 1.03 | locus YDL134C, strain PPH21, stronger effect = lower value 1.02 | locus YDL185W, strain tfp1, stronger effect = lower value 0.995 | locus YDL192W, strain arf1, stronger effect = lower value 0.992 | locus YDR001C, strain nth1, stronger effect = lower value 1.01 | locus YDR069C, strain doa4, stronger effect = lower value 1.02 | locus YDR101C, strain arx1, stronger effect = lower value 0.985 | locus YDR137W, strain rgp1, stronger effect = lower value 1.02 | locus YDR150W, strain NUM1, stronger effect = lower value 1.03 | locus YDR159W, strain sac3, stronger effect = lower value 1.03 | locus YDR162C, strain NBP2, stronger effect = lower value 1.04 | locus YDR195W, strain ref2 1.01 | locus YDR297W, strain sur2, stronger effect = lower value 1.02 | locus YDR318W, strain mcm21, stronger effect = lower value 0.992 | locus YDR334W, strain swr1, stronger effect = lower value 1.01 | locus YDR335W, strain msn5, stronger effect = lower value 1.01 | locus YDR388W, stronger effect = lower value 0.986 | locus YDR392W, strain spt3, stronger effect = lower value 1.01 | locus YDR502C, strain sam2, stronger effect = lower value 1 | locus YEL003W, strain gim4, stronger effect = lower value 1.01 | locus YEL037C, strain rad23, stronger effect = lower value 1 | locus YEL061C, strain CIN8 (second series), stronger effect = lower value 1.01 | locus YEL061C, strain CIN8, stronger effect = lower value 1.01 | locus YER002W, strain NOP16, stronger effect = lower value 1 | locus YER015W, strain faa2, stronger effect = lower value 1.02 | locus YER016W, strain bim1, stronger effect = lower value 1.02 | locus YER110C, stronger effect = lower value 0.977 | locus YER111C, strain swi4, stronger effect = lower value 1.03 | locus YER155C, strain BEM2 (second series), stronger effect = lower value 1.04 | locus YER155C, strain BEM2, stronger effect = lower value 1.03 | locus YER167W, strain BCK2, stronger effect = lower value 1.03 | locus YFR010W, strain ubp6, stronger effect = lower value 1.01 | locus YGL078C, strain dbp3, stronger effect = lower value 0.989 | locus YGL086W, strain mad1, stronger effect = lower value 0.993 | locus YGL167C, strain pmr1, stronger effect = lower value 1.03 | locus YGL173C, strain kem1, stronger effect = lower value 1.02 | locus YGL227W, strain vid30, stronger effect = lower value 1.02 | locus YGL240W, strain doc1, stronger effect = lower value 1.03 | locus YGL248W, strain PDE1, stronger effect = lower value 1.03 | locus YGL253W, strain hxk2, stronger effect = lower value 1.01 | locus YGR078C, strain PAC10, stronger effect = lower value 1.03 | locus YGR135W, strain pre9, stronger effect = lower value 0.985 | locus YGR229C, strain SMI1, stronger effect = lower value 1.02 and 1.01 | locus YGR252W, strain gcn5, stronger effect = lower value 0.917 | locus YHR013C, strain ard1, stronger effect = lower value 1.04 | locus YHR027C, strain rpn1, stronger effect = lower value 1.01 | locus YHR030C, strain SLT2, stronger effect = lower value 1.02 and 0.975 | locus YHR079C, strain IRE1 (second series), stronger effect = lower value 0.992 | locus YHR079C, strain IRE1, stronger effect = lower value 0.961 | locus YHR094C, strain hxt1, stronger effect = lower value 1 | locus YHR129C, strain ARP1, stronger effect = lower value 1.02 | locus YHR142W, strain chs7, stronger effect = lower value 1.03 | locus YHR200W, strain rpn10, stronger effect = lower value 1.01 | locus YIL066C, strain RNR3, stronger effect = lower value 1.02 | locus YIL073C, strain SPO22, stronger effect = lower value 1.02 | locus YIL125W, strain kgd1, stronger effect = lower value 0.994 | locus YIR030C, strain dcg1, stronger effect = lower value 0.998 | locus YJL092W, strain hpr5, stronger effect = lower value 1.02 | locus YJL095W, strain BCK1 (second series), stronger effect = lower value 1.03 | locus YJL095W, strain BCK1, stronger effect = lower value 1.02 and 0.979 | locus YJL115W, strain asf1, stronger effect = lower value 1.02 | locus YJL129C, strain trk1, stronger effect = lower value 1.03 | locus YJL134W, strain LCB3, stronger effect = lower value 1.02 | locus YJL154C, strain vps35, stronger effect = lower value 1.02 | locus YJL164C, strain tpk1, stronger effect = lower value 1.02 | locus YJL166W, strain qcr8, stronger effect = lower value 1.02 | locus YJL168C, strain set2, stronger effect = lower value 0.991 | locus YJL187C, strain SWE1 (second series), stronger effect = lower value 1.02 | locus YJR043C, strain POL32, stronger effect = lower value 1.03 | locus YJR066W, strain TOR1, stronger effect = lower value 0.902 | locus YJR075W, strain HOC1, stronger effect = lower value 1.03
